In PubChem BioAssay AID1159580 (chemical genetic matrix, 2015):
Among all 5,500 compounds or so, about 2,000 (36%) were called active. Not shown: some 18% with an inconclusive outcome. No stated cut-off is given here; in the data, active means normalized growth mostly below about 0.91 (no sharp cut-off); inconclusive means no clear call, values can overlap the other calls; inactive means mostly above about 0.92. The list shows a part of the results.

Assay: chemical genetic growth profiling, strain panel (AID 1159580);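 further: tested at 20 µM; growth read once vehicle control cultures reached saturation at 30 °C; 1 = growth at the plate median or of vehicle wells; lower values mean less growth of the strain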
Conditions: growth OD

Measured: normalized growth

CO[C@H]1[C@H](O)[C@H](O[C@H]2CC[C@]3(C)C4CC[C@]5(C)C(C6=CC(=O)OC6)CC[C@]5(O)C4CC[C@@H]3C2)O[C@@H](C)[C@@H]1O (some centres undefined)
inactive: S. cerevisiae deletion strains, locus YJR043C, strain POL32, active compounds read low 1.02 | S. cerevisiae deletion strains, locus YJR075W, strain HOC1, active compounds read low 1.02 | S. cerevisiae deletion strains, locus YKL009W, strain mrt4, active compounds read low 0.996 | S. cerevisiae deletion strains, locus YKL068W, active compounds read low 1 | S. cerevisiae deletion strains, locus YKL085W, strain MDH1 (second series), active compounds read low 1.01 | S. cerevisiae deletion strains, locus YKL085W, strain MDH1, active compounds read low 1.01 | S. cerevisiae deletion strains, locus YKL160W, strain elf1, active compounds read low 0.989 | S. cerevisiae deletion strains, locus YKL190W, strain CNB1, active compounds read low 1.01 | S. cerevisiae deletion strains, locus YKR001C, strain vps1, active compounds read low 0.992 | S. cerevisiae deletion strains, locus YKR026C, strain gcn3, active compounds read low 0.995 | S. cerevisiae deletion strains, locus YKR091W, strain srl3, active compounds read low 0.995 | S. cerevisiae deletion strains, locus YLL001W, strain dnm1, active compounds read low 0.999 | S. cerevisiae deletion strains, locus YLL026W, active compounds read low 1 | S. cerevisiae deletion strains, locus YLL041C, strain sdh2, active compounds read low 1.01 | S. cerevisiae deletion strains, locus YLR027C, strain aat2, active compounds read low 0.999 | S. cerevisiae deletion strains, locus YLR039C, strain RIC1, active compounds read low 1.02 | S. cerevisiae deletion strains, locus YLR058C, strain SHM2, active compounds read low 1.02 | S. cerevisiae deletion strains, locus YLR102C, strain apc9, active compounds read low 1 | S. cerevisiae deletion strains, locus YLR221C, strain rsa3, active compounds read low 1.01 | S. cerevisiae deletion strains, locus YLR258W, strain gsy2, active compounds read low 1 | S. cerevisiae deletion strains, locus YLR262C, strain YPT6 (second series), active compounds read low 1.01 | S. cerevisiae deletion strains, locus YLR262C, strain YPT6, active compounds read low 1.01 | S. cerevisiae deletion strains, locus YLR268W, strain sec22, active compounds read low 1.02 | S. cerevisiae deletion strains, locus YLR320W, strain mms22, active compounds read low 1.01 | S. cerevisiae deletion strains, locus YLR330W, strain CHS5, active compounds read low 1.02 | S. cerevisiae deletion strains, locus YLR342W, strain FKS1 (second series), active compounds read low 1.06 | S. cerevisiae deletion strains, locus YLR342W, strain FKS1, active compounds read low 1 | S. cerevisiae deletion strains, locus YLR357W, strain rsc2, active compounds read low 0.992 | S. cerevisiae deletion strains, locus YLR370C, strain arc18, active compounds read low 1 | S. cerevisiae deletion strains, locus YLR371W, strain rom2, active compounds read low 1.02 | S. cerevisiae deletion strains, locus YLR384C, strain iki3, active compounds read low 0.991 | S. cerevisiae deletion strains, locus YLR418C, strain cdc73, active compounds read low 1.03 | S. cerevisiae deletion strains, locus YML016C, strain PPZ1, active compounds read low 1.01 | S. cerevisiae deletion strains, locus YML032C, strain rad52, active compounds read low 1 | S. cerevisiae deletion strains, locus YML120C, strain ndi1, active compounds read low 1.03 | S. cerevisiae deletion strains, locus YML124C, strain tub3, active compounds read low 1.01 | S. cerevisiae deletion strains, locus YMR058W, strain fet3, active compounds read low 1.02 | S. cerevisiae deletion strains, locus YMR078C, strain ctf18, active compounds read low 1.01 | S. cerevisiae deletion strains, locus YMR125W, strain sto1, active compounds read low 0.981 | S. cerevisiae deletion strains, locus YMR129W, active compounds read low 1.01 | S. cerevisiae deletion strains, locus YMR205C, strain PFK2, active compounds read low 1 | S. cerevisiae deletion strains, locus YMR223W, strain ubp8, active compounds read low 0.994 | S. cerevisiae deletion strains, locus YMR231W, strain pep5, active compounds read low 1 | S. cerevisiae deletion strains, locus YMR263W, strain SAP30, active compounds read low 1.01 | S. cerevisiae deletion strains, locus YMR307W, strain GAS1, active compounds read low 1.06 | S. cerevisiae deletion strains, locus YNL067W, strain RPL9B, active compounds read low 1.02 | S. cerevisiae deletion strains, locus YNL071W, strain lat1, active compounds read low 0.996 | S. cerevisiae deletion strains, locus YNL128W, strain TEP1, active compounds read low 1.04 | S. cerevisiae deletion strains, locus YNL153C, strain GIM3, active compounds read low 1.02 | S. cerevisiae deletion strains, locus YNL209W, strain ssb2, active compounds read low 0.985 | S. cerevisiae deletion strains, locus YNL233W, strain BNI4, active compounds read low 1.02 | S. cerevisiae deletion strains, locus YNL248C, strain rpa49, active compounds read low 0.991 | S. cerevisiae deletion strains, locus YNL250W, strain rad50, active compounds read low 1 | S. cerevisiae deletion strains, locus YNL271C, strain bni1, active compounds read low 1.01 | S. cerevisiae deletion strains, locus YNL298W, strain CLA4, active compounds read low 0.999 | S. cerevisiae deletion strains, locus YNL307C, strain MCK1, active compounds read low 1.02 | S. cerevisiae deletion strains, locus YNL322C, strain KRE1 (second series), active compounds read low 0.989 | S. cerevisiae deletion strains, locus YNL322C, strain KRE1, active compounds read low 1.01 | S. cerevisiae deletion strains, locus YNR049C, strain mso1, active compounds read low 1 | S. cerevisiae deletion strains, locus YNR052C, strain pop2, active compounds read low 1 | S. cerevisiae deletion strains, locus YOL006C, strain TOP1, active compounds read low 1.06 | S. cerevisiae deletion strains, locus YOL012C, strain htz1 1.19 | S. cerevisiae deletion strains, locus YOL147C, strain pex11, active compounds read low 1.01 | S. cerevisiae deletion strains, locus YOR001W, strain rrp6, active compounds read low 1.02 | S. cerevisiae deletion strains, locus YOR061W, strain CKA2, active compounds read low 1.01 | S. cerevisiae deletion strains, locus YOR069W, strain VPS5, active compounds read low 1.01 | S. cerevisiae deletion strains, locus YOR070C, strain gyp1, active compounds read low 1.01 | S. cerevisiae deletion strains, locus YOR080W, strain dia2, active compounds read low 1 | S. cerevisiae deletion strains, locus YOR083W, strain WHI5, active compounds read low 0.955 | S. cerevisiae deletion strains, locus YOR106W, strain vam3, active compounds read low 0.984 | S. cerevisiae deletion strains, locus YOR136W, strain idh2, active compounds read low 1.01 | S. cerevisiae deletion strains, locus YOR144C, strain elg1, active compounds read low 1.01 | S. cerevisiae deletion strains, locus YOR184W, strain ser1, active compounds read low 1.01 | S. cerevisiae deletion strains, locus YOR265W, strain rbl2, active compounds read low 1.01 | S. cerevisiae deletion strains, locus YOR270C, strain vph1, active compounds read low 0.97 | S. cerevisiae deletion strains, locus YOR290C, strain snf2, active compounds read low 1.01 | S. cerevisiae deletion strains, locus YOR316C, strain cot1, active compounds read low 1 | S. cerevisiae deletion strains, locus YPL051W, strain arl3, active compounds read low 0.994 | S. cerevisiae deletion strains, locus YPL055C, strain LGE1, active compounds read low 1 | S. cerevisiae deletion strains, locus YPL078C, strain atp4, active compounds read low 0.989 | S. cerevisiae deletion strains, locus YPL106C, strain sse1, active compounds read low 0.959 | S. cerevisiae deletion strains, locus YPL240C, strain hsp82, active compounds read low 0.998 | S. cerevisiae deletion strains, locus YPL241C, strain CIN2, active compounds read low 1.01 | S. cerevisiae deletion strains, locus YPR119W, strain clb2, active compounds read low 0.996 | S. cerevisiae deletion strains, locus YPR141C, strain kar3, active compounds read low 1 | S. cerevisiae deletion strains, locus YPR163C, strain tif3, active compounds read low 1.01 | S. cerevisiae deletion strains, locus YPR167C, strain met16, active compounds read low 0.998 | S. cerevisiae deletion strains, strain wtn01, active compounds read low 1 | S. cerevisiae strains, strain wild type, active compounds read low 1.02
